# Measurements taken from PubChem BioAssay (NCI).
# This is part of a sample that, as a whole, favours compounds with a hit. Of some 83,000 tested, about 20% had one in any assay.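 Assay: single dose, 48 h. Readout: percent growth (0 = no net growth; negative = cell death). Active: <10.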 A number with no mark means an inactive call. Active and inactive are the calls of the source.
# Assays:
# Experiment in all cases: NCI-60 one-dose screen, 48 h (100 = growth as untreated, 0 = no growth, -100 = all killed)
# Conditions in all cases: 10 µM
# T-47D breast = test system: T-47D breast
# BT-549 breast = test system: BT-549 breast
# MDA-MB-435 melanoma = test system: MDA-MB-435 melanoma
# SW-620 colon = test system: SW-620 colon
# MCF7 breast = test system: MCF7 breast
# HCT-116 colon = test system: HCT-116 colon
# HCC-2998 colon = test system: HCC-2998 colon
# KM12 colon = test system: KM12 colon
SMILES,growth (T-47D breast),growth (BT-549 breast),growth (MDA-MB-435 melanoma),growth (SW-620 colon),growth (MCF7 breast),growth (HCT-116 colon),growth (HCC-2998 colon),growth (KM12 colon)
CCOC(=O)c1cc(C(=O)c2cc(OC)c(OC)c(OC)c2)n2c1ccc1c3cccnc3ccc12,50.7%,68.9%,8.8% (active),23.6%,28.8%,21.6%,81.9%,41.5%
CC(C)C1=C(O)C2=C(C(=O)C1=O)[C@@]1(C)CCCC(C)(C)[C@@H]1CC2,67.7%,106%,75.4%,55.4%,66.4%,58%,53.8%,52%
C=CCn1c(SCC(=O)Nc2ccc(C(=O)/C=C/c3ccc(Cl)cc3)cc2)nnc1-c1cc(-c2ccccc2)nc2ccccc12,84.6%,64.2%,77.9%,5.4% (active),12.2%,-22.9% (active),87.4%,76.5%
CCOC(=O)c1cc(C(=O)c2ccc(OC)c(OC)c2)n2ccncc12,78.8%,84.5%,104%,100%,79.6%,93.3%,101%,101%
N#Cc1c(-c2ccc(Cl)cc2)cc(-c2cc(O)ccc2O)nc1N,8.26% (active),22.6%,6.77% (active),8.32% (active),4.41% (active),19.8%,52.7%,27.2%
S=c1cnc2ccccc2[nH]1,81.9%,103%,101%,91%,72.9%,88.3%,67.6%,93.9%
NS(=O)(=O)Oc1ccc2c(ccn2C(=O)C23CC4CC(CC(C4)C2)C3)c1,112%,105%,106%,103%,120%,102%,101%,107%
CN(C)CCC1(c2ccccc2)CCN(C)C1=O (centres undefined),104%,106%,105%,103%,106%,110%,108%,103%
COC(=O)C1OC1c1cc([N+](=O)[O-])ccc1OC (centres undefined),70%,107%,107%,107%,89.3%,102%,96.1%,99.3%
Cc1cc(CC(C)CC(C)(C)C)n(O)c(=O)c1 (centres undefined) (tested in a mixture with another compound),28.1%,29.4%,22.2%,34.4%,17.5%,22.9%,57.5%,27.4%
CC1/C=C/C=C/C=C/C=C/C=C/C=C/C=C/C(O[C@@H]2O[C@H](C)[C@H](O)[C@@H](O)[C@@H]2N)CC(O)C(C(=O)O)C(O)CC(=O)CC(O)CC(O)CC(O)CC(=O)CCCC(=O)CC(=O)OC1C(C)CC(C)C(O)CC(=O)c1ccc(N)cc1 (some centres undefined),-87.1% (active),-93% (active),-93% (active),-95.3% (active),-87% (active),-90.7% (active),-98.1% (active),-96% (active)
O=C(Nc1cc([N+](=O)[O-])c2[nH]c(=O)c3ccccc3c2c1)C(F)(F)F,105%,86.5%,102%,64.5%,82%,56.5%,89.3%,87.2%
NS(=O)(=O)Oc1ccc(-c2ccc3sccc3c2)cc1,105%,91.1%,104%,99.9%,120%,95.3%,99.2%,101%
Oc1cccc(-c2nc3sccn3c2-c2ccncn2)c1,108%,110%,46%,108%,76.7%,97.3%,111%,107%
CCCCCC(=O)O[C@]1(C(C)=O)CCC2C3CCC4=CC(=O)CC[C@]4(C)C3CC[C@@]21C (some centres undefined),28.6%,31.1%,28.4%,29.5%,13.4%,11.5%,26.2%,28.7%
COc1cccc(N=Nc2cccc(OC)c2)c1,70.2%,85%,98.6%,94.2%,78.8%,84.8%,88.6%,95.8%
NS(=O)(=O)c1ccc(N2N=C(c3ccccc3)CCC2=O)cc1,102%,223%,97.3%,109%,95.4%,86.8%,97%,188%
O=C(CN1CCN(C(=O)c2ccccc2)CC1)Nc1ccccc1SCc1ccccc1,37.7%,68.1%,94.3%,98.5%,86.4%,85.5%,93.6%,84.2%
CCOC(=O)Cn1c(=O)c2sc3ncccc3c2n2nnc(-c3ccccc3)c12,94.3%,98.2%,104%,119%,79.8%,91.5%,114%,114%
CC(=O)O[C@@]12CO[C@@H]1C[C@H](O)[C@@]1(C)C(=O)[C@H](O)C3=C(C)[C@@H](OC(=O)[C@H](O)[C@@H](NC(=O)OC(C)(C)C)c4ccccc4)C[C@@](O)([C@@H](OC(=O)c4ccccc4)C12)C3(C)C (some centres undefined),65.2%,42.8%,-11.7% (active),48.1%,16.1%,34.6%,-18.8% (active),29.6%
CCn1c(SCCc2ccccc2)nnc1-c1nn(-c2ccc(Cl)cc2Cl)c(-c2ccc(Cl)cc2)c1C,42.2%,93.4%,83.2%,83.3%,58.7%,39.1%,110%,69.5%
CCCCCOC(=O)Nc1nc(=O)n(C2O[C@H](C)[C@@H](O)[C@H]2O)cc1F (some centres undefined),102%,102%,98.4%,99.1%,99.8%,101%,101%,103%
COc1cc(-c2csc(NC(=O)Nc3ccc(Cl)c(C(F)(F)F)c3)n2)cc(OC)c1OC,-9.38% (active),-13% (active),-7.7% (active),18.1%,-9.68% (active),-19.6% (active),21.4%,9.25% (active)
COc1ccc(/C=C2\CCCC3=C2NC(N)=NC3c2ccc(OC)c(OC)c2)cc1OC (centres undefined),78.6%,36.1%,30.8%,40.7%,27.6%,7.91% (active),88%,32.1%
COc1cc(-c2nc3ccccc3o2)cc(CN2CCCCC2)c1O,86.6%,67.2%,-79.9% (active),64.6%,50.8%,57.2%,97.7%,44.9%
CN1CCN(CCC(=O)Nc2cccc(-n3cc(-c4ccncc4)c(-c4ccc(Cl)c(O)c4)n3)c2)CC1,62.9%,56.5%,-37.9% (active),20.9%,13.9%,19.1%,82.2%,31.2%
C=C(NC(=O)C(=C)NC(=O)c1csc(C2=NC3c4csc(n4)C4NC(=O)c5csc(n5)C(C(C)(O)C(C)O)NC(=O)C5CSC(=N5)C(=CC)NC(=O)C(C(C)O)NC(=O)c5csc(n5)C3(CC2)NC(=O)C(C)NC(=O)C(=C)NC(=O)C(C)NC(=O)C(C(C)CC)NC2C=Cc3c(C(C)O)cc(nc3C2O)C(=O)OC4C)n1)C(N)=O (centres undefined),40.4%,0.0683% (active),4.84% (active),1.83% (active),16.7%,-70.9% (active),79.3%,28.3%
Cc1ccccc1N1C(=O)c2cc(S(N)(=O)=O)c(Cl)cc2NC1C (centres undefined),104%,96.6%,112%,108%,94.2%,102%,107%,108%
